Assay results published in PubChem BioAssay (NCATS).
Results filed as inconclusive are left out. The source made the active and inactive calls. Unless noted, calls come from the whole dose curve; as a rule, active = well fitted curve in the direction sought with a large enough effect; inconclusive = small, poorly fitted or top-dose-only effect, or another doubt; inactive = no such curve, though single readings can be large; an effect the other way counts as inactive or inconclusive.

Key:
[1] = qHTS to identify inhibitors of the type 1 interferon - major histocompatibility complex class I in skeletal muscle: primary screen against the NCATS Pharmaceutical Collection (AID 1347407); conditions: human skeletal muscle cells, IFN-b-induced MHC-I HiBiT luminescence, 24 h; series mostly up to 45.9 µM;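 note: luminescence of HiBiT knocked into endogenous HLA-B as interferon-induced MHC class I level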; note: potency is the fitted concentration of half-maximal effect
Outline: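 Cells were seeded with 4 ng/ml IFN-beta, incubated 1 h, then dosed with compounds over eight 1:5 steps up to 46 uM final. After 24 h at 37 C, HiBiT lytic reagent was added and luminescence read after 10 min lysis in the dark.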

[2] = target: Protein phosphatase 1D (Homo sapiens) (UniProt O15297); assay: RapidFire Mass Spectrometry qHTS Assay for Modulators of WT P53-Induced Phosphatase 1 (WIP1) (AID 1347424); conditions: WIP1 dephosphorylation of phosphopeptide, RapidFire MS; series mostly up to 63 µM;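 note: amount of dephosphorylated VEPPL-S-QETFS peptide product formed by WIP1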
Outline: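 RapidFire mass spectrometry measured dephosphorylated peptide after 5 min room-temperature reaction of 2 uM VEPPL-pS-QETFS with 10 nM WIP1 (50 mM Tris-HCl pH 7.5, 30 mM MgCl2, 0.1 mM EGTA, BSA), following 1 hr compound preincubation; 1 uM isotope-labelled product standard.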

[3] = target: Protein phosphatase 1D (Homo sapiens) (UniProt O15297); assay: Rhodamine-PBP qHTS Assay for Modulators of WT P53-Induced Phosphatase 1 (WIP1) (AID 1347425); conditions: recombinant WIP1, Rhodamine-PBP phosphate fluorescence, real-time; series mostly up to 57.5 µM
Outline: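 Steps: enzyme with Rh-PBP sensor and compounds, room-temperature incubation of 1 hr, baseline read, addition of VEPPL-pS-QETFS (10 uM final), kinetic fluorescence reads at 525/598 nm. Activity equals final minus baseline signal.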

[4] = Primary qHTS for Huh7 cytotoxicity: counterscreen for inhibitors of MERS-S pseudotyped particle cell entry (AID 1479147; calls by dose curve); conditions: cell viability read-out; series mostly up to 57.1 µM
[5] = Primary qHTS for inhibitors of MERS-S pseudo-typed particle cell entry (AID 1479149; calls by dose curve; note: nearly all actives have a fitted effect of over 60% in size); conditions: MERS-S pseudotyped particle entry, luciferase; series mostly up to 57.1 µM
[6] = Primary qHTS for Vero E6 cytotoxicity: counterscreen for inhibitors of SARS-S pseudo-typed particle cell entry (AID 1479150; calls by dose curve); conditions: cell viability; series mostly up to 57.1 µM
[7] = Primary qHTS for inhibitors of La Crosse Virus (LACV) - induced cell death in SH-SY5Y cells (AID 1508616); conditions: SH-SY5Y LACV cytopathicity rescue, ATP luminescence, 6 d; series mostly up to 4.29 µM;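 note: top concentration of the series differs between compounds; higher means more rescue of cells from virus-induced death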
Outline: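 Cytopathicity rescue screen: compounds pinned onto SH-SY5Y cells, which are then infected with LACV (MOI 0.01) and held 6 days at 37C. Percent activity is scaled between infected DMSO control and uninfected DMSO control.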

[8] = Primary qHTS for inhibitors of SARS-S pseudo-typed particle cell entry (AID 1479145; calls by dose curve; note: nearly all actives have a fitted effect of over 45% in size); conditions: SARS-S pseudotyped particle cell entry, luciferase reporter; series mostly up to 57.1 µM
[9] = target: Calcium and integrin-binding protein 1 (Homo sapiens) (UniProt Q99828); assay: Confirmatory qHTS for Identification of Calcium Integrin Binding Protein 1 (CIB1) Competitor (AID 1508617); conditions: CIB1 binding competition assay, biochemical qHTS; series mostly up to 114 µM; note: nearly all actives have a fitted effect of over 65% in size; note: potency is the fitted concentration of half-maximal effect
Outline: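 Binding competition between test compounds and fluorescent alphaIIb peptide for 1 uM CIB1-GST is monitored by FP at 480/540 nm. Final compound range is up to 114 uM; unlabeled peptide serves as reference competitor.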

[10] = qHTS to identify inhibitors of the type 1 interferon - major histocompatibility complex class I in skeletal muscle: primary screen against the NCATS Mechanism Interrogation Plate v5.0 (MIPE) Libary (AID 1347411); conditions: iHSKM cells + IFN-b, HiBiT-tagged MHC-I luminescence, 24 h; series mostly up to 45.8 µM; note: nearly all actives have a fitted effect of over 65% in size
Outline: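 HLA-B HiBit myoblasts, dexamethasone-free medium + 4 ng/ml IFN-b, 24 h compound, 11-pt 1:3 from 46 uM final. Readout: Nano-Glo HiBiT lytic luminescence after 10 min lysis, RT.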

Measured: Potency

Sequence of Protein phosphatase 1D (Homo sapiens) (O15297 whole entry, looked up): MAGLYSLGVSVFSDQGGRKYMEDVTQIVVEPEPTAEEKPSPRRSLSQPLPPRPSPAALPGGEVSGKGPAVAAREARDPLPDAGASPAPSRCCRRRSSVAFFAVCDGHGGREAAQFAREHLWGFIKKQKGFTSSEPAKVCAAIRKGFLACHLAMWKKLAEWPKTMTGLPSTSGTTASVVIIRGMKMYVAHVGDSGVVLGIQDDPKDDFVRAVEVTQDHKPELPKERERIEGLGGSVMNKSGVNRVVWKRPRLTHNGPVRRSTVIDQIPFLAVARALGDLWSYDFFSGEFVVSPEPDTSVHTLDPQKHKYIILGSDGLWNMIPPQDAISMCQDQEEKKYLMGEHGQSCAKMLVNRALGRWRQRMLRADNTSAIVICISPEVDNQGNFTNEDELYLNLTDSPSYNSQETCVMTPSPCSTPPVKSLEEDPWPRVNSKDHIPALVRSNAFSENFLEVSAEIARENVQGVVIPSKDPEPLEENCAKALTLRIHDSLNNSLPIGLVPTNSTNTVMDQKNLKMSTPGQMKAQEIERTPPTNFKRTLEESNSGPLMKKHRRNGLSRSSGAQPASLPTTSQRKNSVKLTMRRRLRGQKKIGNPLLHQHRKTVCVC
Sequence of Calcium and integrin-binding protein 1 (Homo sapiens) (Q99828 whole entry, looked up): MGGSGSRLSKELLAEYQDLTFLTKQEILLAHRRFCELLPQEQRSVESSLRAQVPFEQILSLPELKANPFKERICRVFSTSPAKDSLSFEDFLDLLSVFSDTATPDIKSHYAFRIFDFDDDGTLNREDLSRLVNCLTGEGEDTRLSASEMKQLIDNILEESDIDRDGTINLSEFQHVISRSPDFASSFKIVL

c1ccc2c(c1)sc1ccccc12
not listed: [8] | [9] | [10]
inactive: all other assays above

COC(=O)[C@@H](N)CCCN/C(N)=N/[N+](=O)[O-]
inactive: [1] | [2] | [3] | [7]

CCCN(CCC)C(=O)Cc1c(-c2ccc(Cl)cc2)nc2ccc(Cl)cn12
inactive: [1] | [2] | [3] | [7]

Nc1ccccc1C(=O)O
inactive: [1] | [2] | [3] | [7]

O=C(O)c1ccc(=O)[nH]c1
inactive: [1] | [2] | [3] | [7]

C[C@@H]1CC2=CC(=O)CC[C@@H]2[C@H]2CC[C@@]3(C)[C@@H](CC[C@]3(C)O)[C@@H]21
inactive: [1] | [2] | [3] | [4] | [6] | [7]

Clc1cccc(SC2CCNCC2)n1
inactive: [1] | [2] | [3] | [7]

C=CCC1([C@H](C)CCC)C(=O)NC(=O)NC1=O
inactive: [1] | [2] | [3] | [7]

ClCCN1CCCC1
inactive: [1] | [2] | [3] | [7]

COC(=O)C(Cl)C(=O)OC
inactive: [1] | [2] | [3] | [7]

CC(=O)OCC1=C(C(=O)O)N2C(=O)[C@@H](N)[C@H]2SC1
inactive: [1] | [2] | [3] | [7]

O=C1CN=C(c2ccccc2)c2cc([N+](=O)[O-])ccc2N1
inactive: [1] | [2] | [3] | [7]

CC(C)c1c(CN(C)C(C)Cc2ccccc2)n(C)n(-c2ccccc2)c1=O (configuration not stated)
inactive: [1] | [2] | [3] | [7]

CC1(C)C(C=C(Cl)Cl)C1C(=O)OC(C#N)c1cccc(Oc2ccccc2)c1 (configuration not stated)
inactive: [1] | [2] | [3] | [7]

CC(C)(N)Cc1ccccc1Cl
inactive: [1] | [2] | [3] | [7]

C[C@]12CCC(=O)C=C1CC[C@@H]1[C@@H]2CC[C@@]2(C)[C@H]1CC[C@]2(C)O
inactive: [1] | [2] | [3] | [7]

O=c1[nH]c2ccccc2n1C1CCNCC1
inactive: [1] | [2] | [3] | [7]

Clc1ccccc1N1CCNCC1
inactive: [1] | [3] | [7]

CCCOC(=O)c1cncn1C(C)c1ccccc1 (configuration not stated)
inactive: [1] | [3] | [7]

CCN(CC)C(=O)[C@@H]1C=C2c3cccc4[nH]cc(c34)C[C@H]2N(C)C1
inactive: [1] | [3]

O=[N+]([O-])O[C@H]1CO[C@H]2[C@@H]1OC[C@H]2O[N+](=O)[O-]
not listed: [2] | [9] | [10]
inactive: all other assays above

C[C@]12CC[C@H]3[C@@H](CC[C@@]45O[C@H]4C(O)=C(C#N)C[C@]35C)[C@H]1CC[C@H]2O
inactive: [3] | [4] | [6] | [7]
active: [1] 11.8 µM

c1ccc(CN2CCNCC2)cc1
inactive: [1] | [3] | [7]

CCOC(=O)CC(SP(=S)(OC)OC)C(=O)OCC (configuration not stated)
active: [9] 100 µM
not listed: [3] | [8] | [10]
inactive: all other assays above

c1ccc(N2CCNCC2)cc1
inactive: [1] | [3] | [7]

O=C1c2ccccc2C(=O)c2ccccc21
not listed: [2] | [9] | [10]
inactive: all other assays above

COc1c2c(cc3c1OCO3)CCN(C)C2
not listed: [2] | [9] | [10]
inactive: all other assays above

COc1cc(CCN)cc(OC)c1OC
inactive: [1] | [3] | [7]

CC(=O)NC1CCSC1=O (configuration not stated)
inactive: [1] | [3] | [7]

O=C1c2ccccc2C(=O)C1C(=O)C(c1ccccc1)c1ccccc1
inactive: [1] | [7]

CCC1(c2ccccc2)C(=O)N(COC)C(=O)N(COC)C1=O
inactive: [1] | [3] | [7]

C[C@]12CC[C@@H]3c4ccc(OC(=O)N(CCCl)CCCl)cc4CC[C@H]3[C@@H]1CC[C@@H]2O
not listed: [2] | [9] | [10]
inactive: all other assays above

CNC(C)(C)Cc1ccccc1
not listed: [2] | [9] | [10]
inactive: all other assays above

O=C1OC(c2ccc(O)c(S(=O)(=O)O)c2)(c2ccc(O)c(S(=O)(=O)O)c2)c2c(Br)c(Br)c(Br)c(Br)c21
not listed: [2] | [3] | [10]
inactive: all other assays above

CN1CC[C@]23c4c5ccc(O)c4O[C@H]2[C@@H](O)CC[C@H]3[C@H]1C5
inactive: [1] | [3] | [7]

COc1ccc2c3c1O[C@H]1[C@H](O)CC[C@H]4[C@@H](C2)N(C)CC[C@@]341
inactive: [1] | [3] | [7]

CCC(C)C(C)(COC(N)=O)COC(N)=O (configuration not stated)
not listed: [2] | [9] | [10]
inactive: all other assays above

Nc1nc(N)nc(NC2CC2)n1
inactive: [1] | [3] | [7]

CC(Cc1ccccc1)NCCn1cnc2c1c(=O)n(C)c(=O)n2C (configuration not stated)
inactive: [1] | [3] | [7]

CC(C)NC(C)C
inactive: [1] | [3] | [4] | [5] | [6]

COP(=S)(OC)SCN1C(=O)c2ccccc2C1=O
inactive: [1] | [2] | [4] | [5] | [6] | [7]

COc1cccc(C(=O)CCN[C@@H](C)[C@H](O)c2ccccc2)c1
inactive: [1] | [3] | [4] | [5] | [6] | [7]

CCN(CCO)CCn1c(Cc2ccccc2)nc2c1c(=O)n(C)c(=O)n2C
inactive: [1] | [3] | [7]

C=CCN1C[C@H](C)N([C@H](c2ccc(C(=O)N(CC)CC)cc2)c2cccc(OC)c2)C[C@H]1C
inactive: [1] | [3] | [7]

NNc1ccccc1
inactive: [1] | [3] | [7]

CCN[C@@H](C)Cc1ccccc1
inactive: [1] | [3] | [7]

C[C@]12CC[C@H]3[C@@H](CCC4=CC(=O)CC[C@@H]43)[C@@H]1CC[C@@H]2OC(=O)CCC1CCCCC1
not listed: [2] | [9] | [10]
inactive: all other assays above

NC1=NC(=O)C(c2ccccc2)O1 (configuration not stated)
inactive: [1] | [3] | [7]

CC(Cc1ccccc1)N(C)Cc1ccco1 (configuration not stated)
inactive: [1] | [3] | [7]

CCN(CC)CCc1c[nH]c2ccccc12
inactive: [1] | [3] | [7]

C[N+]1(CCF)[C@@H]2CC[C@H]1CC(OC(=O)C(O)(c1ccccc1)c1ccccc1)C2 (some centres not stated)
inactive: [1] | [3] | [4] | [5] | [6] | [7]

O=C1OC(CCN2CCCCC2)OC1(c1ccccc1)c1ccccc1 (configuration not stated)
inactive: [1] | [3] | [7]

Nc1ccc([As](=O)(O)O)cc1
not listed: [2] | [9] | [10]
inactive: all other assays above

Nc1ccccc1
not listed: [2] | [9] | [10]
inactive: all other assays above

CCC1(CC)C(=O)C=CNC1=O
inactive: [1] | [3] | [7]

Cc1ccc(C(C)C)c(O)c1
inactive: [8] | [4] | [5] | [6]

O=C(N/N=C/c1ccc([N+](=O)[O-])o1)c1cc([N+](=O)[O-])cc([N+](=O)[O-])c1O
inactive: [1] | [7]

Cc1c(NC(=O)c2cccnc2)c(=O)n(-c2ccccc2)n1C
inactive: [8] | [4] | [5] | [6]

CC(C)C[C@H](CN)CC(=O)O
inactive: [10]

Cc1cccn2c(=O)c(-c3nnn[nH]3)cnc12
inactive: [8] | [4] | [5] | [6]

CCOP(=S)(OCC)Oc1ccc2c(C)c(Cl)c(=O)oc2c1
inactive: [2] | [3] | [4] | [5] | [6] | [7]

CC1CC(OC(=O)c2ccccc2O)CC(C)(C)C1 (configuration not stated)
inactive: [8] | [4] | [5] | [6]
